Measured values taken from PubChem BioAssay.
Activity calls are given as the source filed them.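 The calls were made as follows, unless noted: active = inhibition above 20% together with a positive visual image hit; inconclusive = visual image hit but inhibition not above 20%; inactive = no visual image hit.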

Assays:
[1] = inhibitors of TNFa-induced NFkB p65 translocation, primary screen, imaging, HUVEC, MLSMR starter and 10KST1 sets (AID 438); details: HUVEC TNFa-induced p65 nuclear translocation; cell count: measured here: nuclei count (cytotoxicity indicator), at 2.08 µM unless noted; inhibition: at 2 µM, stronger effect = higher value unless noted;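 also: compound added about 3h40 before a 20 min TNFalpha stimulation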;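 as to inhibition: signal is the nuclear over cytoplasmic p65 intensity ratio per well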
[2] = inhibitors of mutant huntingtin aggregation, primary screen, imaging, exon1htt(103Q)mCFP cells, high-content imaging (AID 483;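 active = visual image review flags a hit and inhibition of aggregation exceeds 20%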;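 also: compound exposure lasted 3 days before fixation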;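 as to nuclei count: percent of the per-plate median nuclei count of sample wells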); details: exon1htt(103Q)mCFP cell line, aggregate imaging, at 2 µM; inhibition of aggregation: stronger effect = higher value; nuclei count: measured here: cell count, toxicity
[3] = inhibitors of E-selectin induction by TNFa, primary screen, imaging, HUVEC, immunofluorescence, MLSMR starter and 10KST1 sets (AID 487;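 active = visually confirmed hit in the image check and inhibition above 20%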;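 as to inhibition: signal is fraction of cell area covered by stained E-selectin grains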;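 as to nuclei count: 100% = median nuclei count of all wells on the same plate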); details: HUVEC TNFalpha-induced E-selectin immunofluorescence imaging, at 2 µM; inhibition: stronger effect = higher value; nuclei count: measured here: cell number, toxicity
[4] = DUSP6 inhibitors restoring Erk phosphorylation by chemical complementation, primary imaging in DUSP6-transfected HeLa (AID 609;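 active = compounds giving at least 50% inhibition in the cell-based MKP-3 phosphatase rescue imaging test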;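 as to inhibition: phospho-Erk level distribution per well compared with pooled transfected vehicle control wells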); details: HeLa MKP-3 transfected, phospho-Erk imaging KS statistic, at 10 µM
[5] = target: Dual specificity protein phosphatase 6 (Homo sapiens) (UniProt Q16828); assay: as above; details: HeLa MKP-3 transfected, phospho-Erk imaging KS statistic, at 10 µM, stronger effect = higher value
Sequence of Dual specificity protein phosphatase 6 (Homo sapiens) (Q16828 whole entry, looked up): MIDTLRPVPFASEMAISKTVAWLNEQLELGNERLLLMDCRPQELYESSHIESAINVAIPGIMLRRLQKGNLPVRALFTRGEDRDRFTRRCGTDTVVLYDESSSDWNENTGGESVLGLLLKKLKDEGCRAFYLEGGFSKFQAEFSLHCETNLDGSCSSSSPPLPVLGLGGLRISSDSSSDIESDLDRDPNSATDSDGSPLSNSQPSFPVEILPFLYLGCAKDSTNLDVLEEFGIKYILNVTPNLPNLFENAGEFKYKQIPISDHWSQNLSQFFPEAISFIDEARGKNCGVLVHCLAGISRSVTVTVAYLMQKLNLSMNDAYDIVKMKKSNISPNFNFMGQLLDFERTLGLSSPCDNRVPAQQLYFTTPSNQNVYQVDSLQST

[6] = target: Voltage-gated potassium channel subunit beta-2 (Rattus norvegicus) (UniProt P62483); assay: KvBeta enzyme negative modulators, primary screen, biochemical, NADPH fluorescence (AID 622;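 active = fluorescence slope higher than the sample average by over 3 SD, cut at about -0.22 in these data, passing the limit was not always enough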;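 also: slope of raw intensity against log time taken from 70 to 1610 s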); details: recombinant KvBeta, 4-cyanobenzaldehyde reduction, at 10 µM, stronger effect = higher value
Sequence of Voltage-gated potassium channel subunit beta-2 (Rattus norvegicus) (P62483 whole entry, looked up): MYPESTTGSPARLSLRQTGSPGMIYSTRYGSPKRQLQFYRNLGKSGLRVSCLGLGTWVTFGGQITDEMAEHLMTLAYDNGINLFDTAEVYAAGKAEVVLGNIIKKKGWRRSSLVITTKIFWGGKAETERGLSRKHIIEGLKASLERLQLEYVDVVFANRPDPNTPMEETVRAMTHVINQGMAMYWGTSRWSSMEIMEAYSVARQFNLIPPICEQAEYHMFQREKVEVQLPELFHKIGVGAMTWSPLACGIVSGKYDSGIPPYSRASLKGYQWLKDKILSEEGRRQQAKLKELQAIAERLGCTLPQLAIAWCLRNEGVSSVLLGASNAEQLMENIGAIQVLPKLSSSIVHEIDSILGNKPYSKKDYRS

[7] = target: Voltage-gated potassium channel subunit beta-2 (Rattus norvegicus) (UniProt P62483); assay: KvBeta positive modulators, primary screen, biochemical, NADPH fluorescence (AID 623;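 active = NADPH fluorescence slope more negative than the mean of all samples by about 3 SD, 99.7% confidence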;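 also: fluorescence intensity change per second fitted from 20 to 320 s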); details: Recombinant KvBeta, NADPH fluorescence decrease slope, 10 min; at 10 µM; stronger effect = lower value
[8] = target: Alpha-2C adrenergic receptor (Homo sapiens) (UniProt P18825); assay: modulators of alpha2C/GIRK thallium flux, primary screen, cell-based, HEK293 alpha2C/GIRK1/2 (AID 624;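 active = fluorescence slope after compound addition differing from the mean of all screened samples at 99.7% confidence, in either direction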;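 also: slope of fluorescence ratio to pre-addition baseline per second over 15 to 24 s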); details: thallium flux BTC fluorescence, at 10 µM, actives lie on both sides
Sequence of Alpha-2C adrenergic receptor (Homo sapiens) (P18825 whole entry, looked up): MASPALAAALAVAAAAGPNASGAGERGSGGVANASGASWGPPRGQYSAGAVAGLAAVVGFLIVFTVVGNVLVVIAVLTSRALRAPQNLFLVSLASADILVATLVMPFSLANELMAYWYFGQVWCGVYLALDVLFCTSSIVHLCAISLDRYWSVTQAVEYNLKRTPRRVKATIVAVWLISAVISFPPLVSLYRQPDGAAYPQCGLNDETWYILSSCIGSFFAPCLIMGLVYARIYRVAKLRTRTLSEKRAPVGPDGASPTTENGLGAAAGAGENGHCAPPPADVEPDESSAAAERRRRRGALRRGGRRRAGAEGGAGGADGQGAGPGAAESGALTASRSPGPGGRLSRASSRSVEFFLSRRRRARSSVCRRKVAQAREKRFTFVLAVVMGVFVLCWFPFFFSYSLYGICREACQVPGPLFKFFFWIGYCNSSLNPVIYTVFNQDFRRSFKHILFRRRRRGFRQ

[9] = inhibitors of larval lipid processing in zebrafish, primary screen, whole organism, PED6 fluorescence, gall bladder and intestine (AID 686;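 active = a full or partial loss of lipid-probe fluorescence in the fish gall bladder, intestine or both, judged by eye; inactive = no fluorescence loss, or compound toxic to the fish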;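 also: larvae 5 to 7 days old with five fish per well; signal comes from phospholipase A2 cleavage of quenched PED6 carried via bile; overnight exposure to compound and PED6 before scoring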); details: Zebrafish larvae PED6 lipid processing, fluorescence scoring
[10] = inhibitors of Chlamydomonas gravitaxis, primary screen, whole organism, Chlamydomonas reinhardtii, WT vs cilia-less mutant, absorbance, 96-well (AID 463189;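 active = inhibition at or above 50% relative to wild type and mutant plate controls; inactive = inhibition below 50%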;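 also: 0% = wild type cc124 cells in DMSO and 100% = ciliumless bld1 mutant cells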); details: OD600 absorbance, 2 days, at 10 µM, stronger effect = higher value
[11] = inhibitors of Sendai virus-induced IRF3 signaling, primary screen, TLR/RLR signaling modifier project, cell-based, Sendai virus stimulus, luciferase, 10K MLSCN set (AID 602276;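 active = inhibition at or above 50% at 10 µM; inactive = inhibition below 50%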;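 also: firefly luciferase from ISG56 promoter only with Renilla not read in this screen; 0% = Sendai virus plus DMSO and 100% = medium plus DMSO without virus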); details: HEK293 RL24 IRF3 luciferase reporter, at 10 µM, stronger effect = higher value
[12] = inhibitors of poly I:C-induced TLR3 signaling, primary screen, cell-based, poly I:C stimulus, luciferase, 10K MLSCN set (AID 602277;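 active = inhibition of the reporter signal at or above 50%; inactive = inhibition below 50%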); details: HEK293-TLR3 RL24 IRF3 luciferase reporter, at 10 µM, stronger effect = higher value
[13] = target: Muscarinic acetylcholine receptor M4 (Homo sapiens) (UniProt P08173); assay: compounds altering M4/GIRK thallium flux, either direction, primary screen, M4 allosteric agonist project, cell-based, HEK293 M4/GIRK, BTC-AM (AID 625;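 active = fluorescence slope after compound addition differing from the mean of all tested samples at 99.7% confidence, mostly higher but some lower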;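 also: thallium influx through GIRK channels coupled to M4 in HEK293 cells with BTC-AM dye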); details: at 10 µM, actives lie on both sides
Sequence of Muscarinic acetylcholine receptor M4 (Homo sapiens) (P08173 whole entry, looked up): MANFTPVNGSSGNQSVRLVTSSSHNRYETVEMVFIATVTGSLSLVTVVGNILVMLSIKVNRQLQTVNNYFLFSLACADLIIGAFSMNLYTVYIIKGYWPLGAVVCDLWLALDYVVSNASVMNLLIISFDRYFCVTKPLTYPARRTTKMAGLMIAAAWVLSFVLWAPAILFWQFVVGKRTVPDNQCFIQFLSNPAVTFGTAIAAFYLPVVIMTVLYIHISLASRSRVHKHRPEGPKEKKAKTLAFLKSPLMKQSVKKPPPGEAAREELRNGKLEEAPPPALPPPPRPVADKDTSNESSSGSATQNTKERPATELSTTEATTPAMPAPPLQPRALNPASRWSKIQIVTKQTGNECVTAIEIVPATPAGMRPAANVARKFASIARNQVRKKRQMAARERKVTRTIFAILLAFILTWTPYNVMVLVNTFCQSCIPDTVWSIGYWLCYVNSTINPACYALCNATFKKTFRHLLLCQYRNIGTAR

[14] = measured here: cell density z-score
[15] = measured here: nuclear c-Myc green intensity z-score
[16] = measured here: nuclear pErk red intensity z-score, stronger effect = higher value

CCCCCCn1c(O)c(C=NC2CCN(Cc3ccccc3)CC2)c(=O)[nH]c1=O
cell count [1]: 592 | inhibition [1]: -3.3% (inactive) | inhibition of aggregation [2]: -17.9% (inactive) | nuclei count [2]: 112% | inhibition [3]: -34.2% (inactive) | nuclei count [3]: 131% | z-score [4, 14]: 2 | z-score [4, 15]: -0.0485 | z-score [4, 16]: 0.697 | inhibition [5]: 19.3% (inactive) | fluorescence slope [6]: -0.332 (inactive) | NADPH fluorescence slope [7]: -2.2e-05 (inactive) | slope [8]: 0.0054 (inactive) | outcome [9]: inactive | inhibition [10]: 25.8% (inactive) | inhibition [11]: 11.7% (inactive) | inhibition [12]: -13.6% (inactive)

COC1=CC(=O)OC(/C=C/c2ccccc2)C1 (configuration not stated)
cell count [1]: 562 | inhibition [1]: 0.9% (inactive) | inhibition of aggregation [2]: 17.4% (inactive) | nuclei count [2]: 92% | inhibition [3]: 1.6% (inactive) | nuclei count [3]: 112% | z-score [4, 14]: 1.47 | z-score [4, 15]: -1.75 | z-score [4, 16]: -1.36 | inhibition [5]: 25.7% (inactive) | fluorescence slope [6]: -0.448 (inactive) | NADPH fluorescence slope [7]: -5.6e-05 (inactive) | slope [8]: 0.00584 (inactive) | outcome [9]: inactive | inhibition [10]: -16.3% (inactive) | inhibition [11]: 0.4% (inactive) | inhibition [12]: -0.629% (inactive)

c1ccc2c3c([nH]c2c1)CNCC3
cell count [1]: 485 | inhibition [1]: -1.2% (inactive) | inhibition of aggregation [2]: 3.2% (inactive) | nuclei count [2]: 92.7% | inhibition [3]: -84.5% (inactive) | nuclei count [3]: 114% | z-score [4, 14]: 0.136 | z-score [4, 15]: -0.573 | z-score [4, 16]: -0.521 | inhibition [5]: 23.4% (inactive) | fluorescence slope [6]: -0.459 (inactive) | NADPH fluorescence slope [7]: -6.4e-05 (inactive) | slope [8]: 0.00455 (inactive) | inhibition [10]: 24.5% (inactive) | inhibition [11]: 4.35% (inactive) | inhibition [12]: 51.6% (active)

C[C@@]1(CO)[C@H](O)CC[C@@]2(C)[C@H]1CC[C@H]1C[C@@H]3C[C@@]12CC[C@]3(O)CO
cell count [1]: 629 | inhibition [1]: -4.1% (inactive) | inhibition of aggregation [2]: -9.1% (inactive) | nuclei count [2]: 9.1% | inhibition [3]: -34.7% (inactive) | nuclei count [3]: 113% | z-score [4, 14]: 0.71 | z-score [4, 15]: -0.0811 | z-score [4, 16]: -0.673 | inhibition [5]: 1.48% (inactive) | fluorescence slope [6]: -0.469 (inactive) | NADPH fluorescence slope [7]: -5.6e-05 (inactive) | slope [8]: 0.00555 (inactive) | outcome [9]: inactive | inhibition [10]: -7.52% (inactive) | inhibition [11]: -34.2% (inactive) | inhibition [12]: 49.2% (inactive)

CCC(COC(=O)c1cc(OC)c(OC)c(OC)c1)(c1ccccc1)N(C)C (configuration not stated)
cell count [1]: 445 | inhibition [1]: -6.3% (inactive) | inhibition of aggregation [2]: 12.7% (inactive) | nuclei count [2]: 92.2% | inhibition [3]: -6.1% (inactive) | nuclei count [3]: 92.2% | z-score [4, 14]: -0.162 | z-score [4, 15]: 0.437 | z-score [4, 16]: -0.404 | inhibition [5]: 3.45% (inactive) | fluorescence slope [6]: -0.498 (inactive) | NADPH fluorescence slope [7]: -7.2e-05 (inactive) | slope [8]: 0.00446 (inactive) | outcome [9]: inactive | inhibition [10]: -3.48% (inactive) | inhibition [11]: 1.96% (inactive) | inhibition [12]: 35% (inactive)

Clc1ccc(CSC(Cn2ccnc2)c2ccc(Cl)cc2Cl)cc1 (configuration not stated)
cell count [1]: 639 | inhibition [1]: 3.8% [at 2 µM, stronger effect = higher value, 0% TNFa-plus-vehicle, 100% no-TNFa wells] (inactive) | inhibition of aggregation [2]: -3.9% (inactive) | nuclei count [2]: 108% | inhibition [3]: -57.9% (inactive) | nuclei count [3]: 120% | z-score ([4]; measured here: cell density z-score, cells stimulated with TPA for 15 min): 0.528 | z-score ([4]; measured here: nuclear c-Myc green intensity z-score, cells stimulated with TPA for 15 min): 0.633 | z-score ([4]; measured here: nuclear pErk red intensity z-score, stronger effect = higher value, cells stimulated with TPA for 15 min): 0.478 | inhibition [5]: 10.2% [cells stimulated with TPA for 15 min] (inactive) | fluorescence slope [6]: -0.531 (inactive) | NADPH fluorescence slope [7]: -3.2e-05 (inactive) | slope [8]: 0.0071 (inactive) | outcome [9]: inactive; toxic [screened at 20 µM (by protocol)] | inhibition [10]: 31.3% (inactive) | inhibition [11]: 13.2% (inactive) | inhibition [12]: 7.53% (inactive)

Nc1ccc(C2(c3ccc(N)cc3)CN3CCC2CC3)cc1
cell count [1]: 688 | inhibition [1]: -0.7% (inactive) | inhibition of aggregation [2]: 1.5% (inactive) | nuclei count [2]: 104% | inhibition [3]: -49.8% (inactive) | nuclei count [3]: 138% | z-score [4, 14]: -0.8 | z-score [4, 15]: 0.409 | z-score [4, 16]: -0.625 | inhibition [5]: 1.12% (inactive) | fluorescence slope [6]: -0.502 (inactive) | NADPH fluorescence slope [7]: -3e-05 (inactive) | slope [8]: 0.00562 (inactive) | fluorescence slope [13]: 0.00533 (inactive) | outcome [9]: inactive | inhibition [10]: 8.44% (inactive) | inhibition [11]: 2.43% (inactive) | inhibition [12]: 13.5% (inactive)

O=c1[nH]c(=O)n(-c2cccc3ccccc23)c(O)c1C=NCCCn1ccnc1
cell count [1]: 430 | inhibition [1]: 2.6% (inactive) | inhibition of aggregation [2]: -2.6% (inactive) | nuclei count [2]: 113% | inhibition [3]: -19% (inactive) | nuclei count [3]: 71.8% | z-score [4, 14]: 0.0574 | z-score [4, 15]: -0.666 | z-score [4, 16]: -0.681 | inhibition [5]: -5.95% (inactive) | fluorescence slope [6]: -0.411 (inactive) | NADPH fluorescence slope [7]: -2.1e-05 (inactive) | slope [8]: 0.00458 (inactive) | fluorescence slope [13]: 0.00656 (inactive) | outcome [9]: inactive | inhibition [10]: -5.53% (inactive) | inhibition [11]: 19% (inactive) | inhibition [12]: 17.8% (inactive)

c1ccc2c(c1)[nH]c1cnccc12
cell count [1]: 584 | inhibition [1]: -5.4% (inactive) | inhibition of aggregation [2]: -8.3% (inactive) | nuclei count [2]: 86.9% | inhibition [3]: -52.4% (inactive) | nuclei count [3]: 113% | z-score [4, 14]: 0.863 | z-score [4, 15]: -0.369 | z-score [4, 16]: 0.512 | inhibition [5]: -10.4% (inactive) | fluorescence slope [6]: -0.166 (active) | NADPH fluorescence slope [7]: 2.2e-05 (inactive) | slope [8]: 0.00469 (inactive) | outcome [9]: inactive | inhibition [10]: 6.75% (inactive) | inhibition [11]: 2.27% (inactive) | inhibition [12]: 16.3% (inactive)

CN1CC=C2C(C#N)=C(N)C(C#N)(C#N)C(c3ccncc3)C2C1 (configuration not stated)
cell count [1]: 568 | inhibition [1]: -17% (inactive) | inhibition [3]: 30.3% (inactive) | nuclei count [3]: 179% | z-score [4, 14]: -0.865 | z-score [4, 15]: 3.38 | z-score [4, 16]: -0.482 | inhibition [5]: 67.6% (inactive) | fluorescence slope [6]: -0.392 (inactive) | NADPH fluorescence slope [7]: -5.3e-05 (inactive) | slope [8]: 0.00203 (inactive) | outcome [9]: inactive | inhibition [10]: 11.3% (inactive)
